# Results from PubChem BioAssay AID651814 (National Center for Advancing Translational Sciences (NCATS), 2012).
# About 590 (28%) of roughly 2,100 compounds were called active. Roughly 42% stayed inconclusive and do not appear here. Some of the results follow. Values without a mark were called inactive. Calls come from the whole dose curve; as a rule, active = well fitted inhibition curve with a large enough effect; inconclusive = small, poorly fitted or top-dose-only effect; inactive = flat fitted curve, though single readings scatter.
# Molecular target: DNA dC->dU-editing enzyme APOBEC-3F (Homo sapiens) (UniProt Q8IUX4)
# Sequence (Q8IUX4 whole entry, looked up): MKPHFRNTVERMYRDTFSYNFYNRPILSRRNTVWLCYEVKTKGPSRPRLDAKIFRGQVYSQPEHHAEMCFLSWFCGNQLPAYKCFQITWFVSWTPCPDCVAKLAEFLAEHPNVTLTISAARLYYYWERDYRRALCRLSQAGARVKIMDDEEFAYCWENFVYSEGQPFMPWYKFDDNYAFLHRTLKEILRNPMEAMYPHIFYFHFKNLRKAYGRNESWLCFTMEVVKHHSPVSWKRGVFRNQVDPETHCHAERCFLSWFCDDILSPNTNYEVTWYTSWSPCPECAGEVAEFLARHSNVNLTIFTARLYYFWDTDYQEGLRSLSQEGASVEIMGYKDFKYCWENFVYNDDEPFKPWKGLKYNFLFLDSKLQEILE
# Test: qHTS for inhibitors of Vif-A3F interactions: Cherry picks; note: nearly all actives have a fitted effect of over 70% in size;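 for max response: % of control where 0% means no effect; active compounds raise eYFP fluorescence by blocking Vif-driven A3F loss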
# Conditions: HeLa A3F-eYFP + Vif (tagged APOBEC3F with the HIV-1 protein that degrades it), eYFP fluorescence, 24 h
# Summary of the method: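 HeLa cells stably expressing A3F-eYFP plus Vif, cultured overnight, then exposed to compounds at several concentrations for 24 h at 37 deg C. Reduced Vif-driven degradation read as rising eYFP fluorescence (488 nm ex/500-530 nm em) by laser-scanning cytometry; MG132 as positive control.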
# Potency is the fitted concentration of half-maximal effect.
Structure (SMILES),max response,Potency
COc1ccccc1N1N=C(c2ccc([N+](=O)[O-])cc2)CC1c1ccccc1 (stereo not given),,1.12 µM (active)
Cc1ccc(C)c2nc3sc(C(=O)N4CCOCC4)c(N)c3cc12,,12.5 µM (active)
CCCCN(CCCC)c1ccc(/C=C/c2ccnc3ccccc23)cc1,,20.6 µM (active)
COC(=O)C1=COC(C)C2CN3CCc4c([nH]c5cc(OC)c(OC)cc45)C3CC12 (stereo not given),-8.29%,
N#Cc1c(NC(=O)c2ccc([N+](=O)[O-])o2)sc2c1CCC2,-22.4%,
C/C(=N\Nc1nc(C)cc(-c2ccccc2)n1)c1ccc(F)cc1,-6.16%,
COc1cc(Cl)c(C)cc1NC(=O)CN1CCN(C(=O)C2CC2)CC1,-14.7%,
CCN(CC)c1ccc(/C=C/C(=O)c2ccc(Br)cc2)cc1,-4.77%,
CCn1c(CNC(=O)C23CC4CC(CC(C4)C2)C3)nnc1SCC(=O)Nc1ccc(OC)cc1,6.03%,
CN1CCCc2cc(/C=C/c3ccnc4ccccc34)ccc21,,4.11 µM (active)
Cc1ccc(NC(=O)c2ccc(NCCCN3CCC(C)CC3)c([N+](=O)[O-])c2)cc1F,-24%,
CCOc1ccc(N(C)c2ccc(/C=C3/SC(=S)NC3=O)cc2)cc1,,15.8 µM (active)
Nc1ccccc1/C=C/c1ccnc2ccccc12,,23.1 µM (active)
CCOC(=O)c1cc2n(c1/N=C/N(C)C)-c1ccccc1C2=O,,18.4 µM (active)
COc1ccc(C2=NOC(C(=O)NCc3ccc(F)cc3)C2)cc1 (stereo not given),-16.1%,
CCc1sc(-c2cc3ccc(O)cc3oc2=O)nc1-c1ccc(C)cc1,,4.11 µM (active)
CCNc1cc(N2CCN(C3CCCCC3)CC2)c2noc3c2c1C(=O)c1ccccc1-3,,18.4 µM (active)
CCN1/C(=C/c2cccc[n+]2C)Sc2ccc(OC)cc21,,18.4 µM (active)
CCS(=O)(=O)c1nn2c(N)c(/C=C3/C=CC(=O)C(OC)=C3)c(=O)nc2s1,11%,
NC(=O)c1c(NC(=O)c2ccccc2)sc2c1CCN(Cc1ccccc1)C2,,14 µM (active)
Cc1oc(C)c2c(=O)ccc3c(c12)OC(N)=C(C#N)C3c1ccc(F)cc1 (stereo not given),1.74%,
Cn1c(=O)c2c(nc(NC3CCCC3)n2C)n(C)c1=O,-0.225%,
O=c1[nH]c2ccccc2n2c(=S)[nH]nc12,-3.48%,

Structure (SMILES),max response,Potency
CC(C)CN(CC(C)C)S(=O)(=O)c1ccc(C(=O)Nc2sc3c(c2C(N)=O)CCN(C(C)C)C3)cc1,,20.6 µM (active)
COc1ccc2[nH]cc(/C=C/c3cc[n+](C)cc3)c2c1,,13 µM (active)
CCOc1ncccc1C(=O)OCc1ccc(C(=O)OC)cc1,-26.7%,
Cc1cccc2[nH]cc(/C=C3/C=Nc4ccccc43)c12,,23.1 µM (active)
CCN1/C(=C/c2cc[n+](C)cc2)C=Cc2cc(C)ccc21,,11.6 µM (active)
CC1(C)CCN2CCC(C)(C)c3c(O)ccc1c32,,14 µM (active)
Cc1cc(/C=C2\SC(=S)N(Cc3ccco3)C2=O)c(C)n1-c1cccnc1,,20.6 µM (active)
O=C1CC(c2cc(Br)ccc2F)c2cc3c(cc2N1)CCC3 (stereo not given),-29.3%,
O=[N+]([O-])c1cc(-c2nc(-c3ccccc3)no2)ccc1NCc1ccco1,,8.2 µM (active)
CC(=O)Nc1sc(/C(C#N)=C\c2cccc(Cl)c2)nc1-c1ccc(C)cc1,,6.51 µM (active)
N#CCSc1ccccc1NC(=O)CN1C(=O)C2CC=CCC2C1=O (stereo not given),,14 µM (active)
CCN(CC)c1ccc(/C=C/c2ccncc2)cc1,,4.11 µM (active)
CCc1ccc2nc(N(CCCN(C)C)C(=O)c3ccc(S(=O)(=O)N(C)C4CCCCC4)cc3)sc2c1,-4.66%,
COc1ccccc1N1C(=O)c2cccc3c(C(=O)O)ccc(c23)C1=O,1.5%,
CC1(C)CC(=O)C(C=Nc2cc(C(=O)c3ccccc3)ccc2N)=C(O)C1,-20.7%,
CCOC(=O)c1sc2cc([N+](=O)[O-])cc(SCC(C)C)c2c1N,,2.06 µM (active)
O=C(Nc1ccccc1OC(=O)c1ccccc1)c1ccccc1,,17.7 µM (active)
O=C(/C=C/c1ccncc1)c1cc(Cl)ccc1O,3.83%,
O=c1[nH]c2ccccc2nc1/C=C/c1ccc(F)cc1,,14 µM (active)
CCOc1ccc(NC(=O)/C(C#N)=C/c2ccc(N3CCCC3)c(C)c2)cc1,,1.03 µM (active)
Cc1ccc(N2C(=O)[C@@H]3[C@H](C2=O)[C@H]2C=C(C(=O)c4ccccc4)C=CN2[C@@H]3C(=O)c2ccc(Cl)cc2)cc1,-5.61%,
N#Cc1cccn1-c1nccc(-c2cccs2)n1,,12.5 µM (active)
